Reference: PubChem BioAssay (NCATS)
Records with an inconclusive call do not appear. A call without a number means that no potency is given here. Active and inactive are the calls of the source. Calls follow the shape of the dose curve; as a rule, active = well fitted cell-killing curve with a large enough effect; inconclusive = small, poorly fitted or top-dose-only effect; inactive = flat fitted curve, though single readings scatter.

Test: Cellular viability qHTS for adrenocortical cancer (ACC) cell line NCI-H295R (AID 1963990); also: nearly all actives have a fitted effect of over 60% in size
Settings: CellTiter-Glo ATP luminescence, 48 h; series mostly up to 46.1 µM
Procedure, shortened: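 Readout: CellTiter-Glo luminescence, 20 min RT. Exposure: 48 h, 37C/5% CO2. Cells: NCI-H295R, ITS-DMEM serum-free. Range: up to 46 uM. Analysis: 4PL fit, IC50 plus efficacy.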
Potency is read from the fitted curve at half-maximal effect.

SMILES | Potency
c1ccc(-c2ccc(CNc3nc(-c4ccccn4)nnc3-c3ccccc3)cc2)cc1 | 17.8 µM (active)
CC1=NN(c2ccc(C(=O)O)cc2)C(=O)/C1=C/c1ccc(-c2cc(C)c(C)cc2[N+](=O)[O-])o1 | inactive
NC(=O)c1nc(F)c[nH]c1=O | inactive
CN1[C@@H]2CCC[C@H]1CC(NC(=O)c1nn(C)c3ccccc13)C2 (some centres undefined) | inactive
COc1cc2nccc(Oc3ccc(NC(=O)c4cn(C(C)C)c(=O)n(-c5ccc(F)cc5)c4=O)cc3F)c2cc1OC | inactive
O=C1NCC2(CCN(CCc3ccccc3)CC2)O1 | inactive
CCCCCN(CCCOC)C(=O)C(CCC(=O)O)NC(=O)c1ccc(Cl)c(Cl)c1 (centres undefined) | inactive
COc1cc(C(=O)NC2CCCNC2)cc(OC)c1OC (centres undefined) | inactive
C[C@@H](O)[C@@H]1NC(=O)[C@H](CCCCN)NC(=O)[C@@H](Cc2c[nH]c3ccccc23)NC(=O)[C@H](Cc2ccccc2)NC(=O)[C@@H](NC(=O)[C@H](N)Cc2ccccc2)CSSC[C@@H](C(=O)N[C@H](CO)[C@@H](C)O)NC1=O | inactive
C[C@@]1(c2ncncc2F)NC(=O)c2cc(-c3cn[nH]c3)ccc21 | inactive
CCCCN1C[C@H](O)[C@@H](O)[C@H](O)[C@H]1CO | inactive
CCN(CC)CCNC(C(=O)OCCC(C)C)c1ccccc1 (centres undefined) | inactive
CC/C=C(\C(=O)N[C@@H]1C(=O)N2C(C(=O)OCOC(=O)C(C)(C)C)=C(COC(N)=O)CS[C@H]12)c1csc(N)n1 | inactive
Cc1ccc([N+](=O)[O-])cc1S(=O)(=O)N(C)/N=C/c1cnc2ccc(Br)cn12 | 0.282 µM (active)
C[C@@H](O)[C@@H](C)Oc1nc(Nc2ccc(S(=N)(=O)C3CC3)cc2)ncc1C(F)(F)F (some centres undefined) | inactive
CCCN1CCCC[C@H]1C(=O)Nc1c(C)cccc1C | inactive
C[C@]12C=CC(=O)C=C1CC[C@@H]1[C@@H]2[C@@H](O)C[C@@]2(C)[C@H]1CC[C@]2(O)C(=O)CO | inactive
CCCCOC(=O)NS(=O)(=O)c1sc(CC(C)C)cc1-c1ccc(Cn2ccnc2)cc1 | 25.1 µM (active)
CCOC(=O)C1=C(C)NC(C)=C(C(=O)OCC)C1c1ccccc1/C=C/C(=O)OC(C)(C)C | 6.51 µM (active)
Nc1c(NC/C=C\COc2cc(CN3CCCCC3)ccn2)c(=O)c1=O | inactive
CC(=O)N[C@@H](CC(C)C)C(=O)O | inactive
Nc1ccc(S(=O)(=O)Nc2cnc3ccccc3n2)cc1 | inactive
Cc1c(O)cccc1C(=O)NC(CSc1ccccc1)C(O)CN1CC2CCCCC2CC1C(=O)NC(C)(C)C (centres undefined) | 17.8 µM (active)
COc1cc(N2CCC(N)CC2)ccc1Nc1ncc(Cl)c(-c2c[nH]c3ccccc23)n1 | 0.447 µM (active)
